Screening data as filed in PubChem.
This is a sample that favours compounds with a hit; in the whole collection about 8.7% have one here.
BAZ2B block: BAZ2B (human) inhibition; Potency, µM (top dose mostly 114 µM), for inactives: at the highest dose activity change, negative = inhibition, most hits filed as inhibitors; AID 504333; AlphaScreen BAZ2B-H3K14Ac peptide displacement; Q9UIF8; hit rate 4.4% among 360,000; also: % is scaled to controls: 0 for no effect and ±100 for the full control effect; nearly all actives have a fitted effect of over 60% in size
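BAZ2B (50 nM) with biotin-H3(5-23)K14Ac peptide (50 nM) in PBS pH 7.4, 0.01% Tween-20, preformed 30 min, then compound 30 min at room temperature; top concentration 110uM. AlphaScreen streptavidin donor/nickel chelate acceptor beads (10 ug/mL final), 20 min dark, signal read.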
HP1b binding inh: inhibitors of HP1-beta chromodomain binding to methylated histone tails; P83916; AlphaScreen HP1-beta / biotin-H3K9me3 peptide binding; Potency, µM (highest dose often 114 µM), inactives show top-dose activity change, negative = inhibition, usual class: inhibitors; hit rate 0.56% among 390,000; AID 540317; also: nearly all actives have a fitted effect of over 70% in size
Target sequence (P83916 whole entry, looked up): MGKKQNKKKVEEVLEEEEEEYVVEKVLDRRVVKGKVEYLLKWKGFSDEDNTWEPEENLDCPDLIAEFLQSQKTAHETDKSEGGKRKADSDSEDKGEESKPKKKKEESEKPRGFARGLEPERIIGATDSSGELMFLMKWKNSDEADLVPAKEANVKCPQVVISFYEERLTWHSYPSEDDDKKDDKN
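HP1-beta protein (50 nM final) preincubated 30 min at room temperature with biotinylated H3(1-18)K9me3 peptide (50 nM) in PBS pH 7.4, 0.01% Tween-20, then compound added for 30 min. AlphaScreen streptavidin donor/nickel chelate acceptor beads (10 ug/mL final), 30 min dark, luminescence read.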
ALOX12 inh: inhibitors of human 12S-lipoxygenase ALOX12; P18054; purified 12hLO, xylenol orange hydroperoxide absorbance; Potency, µM (highest dose often 108 µM), for inactives: at the highest dose activity change, negative = inhibition, hits mostly inhibitors; hit rate 1.1% among 580,000; AID 1671190; also: % is scaled to controls: 0 for no effect and ±100 for the full control effect
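Purified human 12hLO at 150 nM in 25 mM Hepes, 0.01% Triton X-100, pH 7.0, preincubated 15 min at room temperature with compound. Reaction started with 40 uM arachidonic acid, 30 min at room temperature. Hydroperoxide measured by Fe-xylenol orange, 573/405 nm absorbance ratio.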
G9a inh: G9a (human) methyltransferase inhibition | hit rate 8.8% among 350,000 | Potency, µM (highest dose often 102 µM), without a hit: at the top dose activity, negative = inhibition, usual class: inhibitors | G9a H3K9 monomethylation, AlphaScreen, 2 h | AID 504332; also: % is scaled to controls: 0 for no effect and ±100 for the full control effect; nearly all actives have a fitted effect of over 75% in size
Target sequence (Q96KQ7 913-1193 limits assumed): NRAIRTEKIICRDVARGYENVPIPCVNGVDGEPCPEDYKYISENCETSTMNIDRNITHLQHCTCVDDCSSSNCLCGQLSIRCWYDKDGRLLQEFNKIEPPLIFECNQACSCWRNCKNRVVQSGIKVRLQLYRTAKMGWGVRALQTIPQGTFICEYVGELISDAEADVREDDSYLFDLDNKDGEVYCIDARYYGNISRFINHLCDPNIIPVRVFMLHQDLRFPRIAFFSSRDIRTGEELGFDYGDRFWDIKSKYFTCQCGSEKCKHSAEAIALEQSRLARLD
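G9a (20 nM) was preincubated 15 min with compound, then reacted 2 h at room temperature with 500 nM biotin-H3K9 peptide and 20 µM SAM. Monomethyl-H3K9 detected by AlphaScreen using anti-H3K9me1 antibody.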
Sfp PPTase inh: inhibitors of Bacillus subtilis Sfp phosphopantetheinyl transferase | Q9F4F7 | Biochemical Sfp PPTase activity, qHTS | Potency, µM, for the others: largest response in the series, negative = inhibition, actives largely listed as inhibitors | hit rate 3.5% among 310,000 | AID 1490;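 also: the enzyme is Sfp with the accession as filed and its product quenches rhodamine fluorescence; 0% = enzyme reaction without inhibitor and -100% = no enzyme wells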
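Reaction rates are the 30-min fluorescence difference (ex 525, em 598 nm) in wells containing 15 nM Sfp, 5 uM rhodamine-CoA and 12.5 uM BHQ-2-YbbR at pH 7.6 with 10 mM MgCl2.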
JMJD2A Tudor: inhibitors of human JMJD2A Tudor domain; O75164; AlphaScreen JMJD2A-Tudor / H3K4me3 peptide binding; Potency, µM (titrated, usually from 114 µM), inactives show at the top dose activity change, negative = inhibition, actives largely listed as inhibitors; hit rate 4.4% among 390,000; AID 504339; also: % is scaled to controls: 0 for no effect and ±100 for the full control effect; nearly all actives have a fitted effect of over 50% in size
The depositor's hits bear a star; ? = inconclusive; · = not tested or not shown; ! = not confirmed by another sample; [ ] = dose if it differs, or a comment. Calls follow the shape of the dose curve; as a rule, active = well fitted curve in the direction sought with a large enough effect; inconclusive = small, poorly fitted or top-dose-only effect, or another doubt; inactive = no such curve, though single readings can be large; an effect the other way counts as inactive or inconclusive. Potency is read from the fitted curve at half-maximal effect.

SMILES | BAZ2B block | HP1b binding inh | ALOX12 inh | G9a inh | Sfp PPTase inh | JMJD2A Tudor
COc1cccc(CC(=O)N2CCCCCC2CN2CCC(OC)CC2)c1 (stereo not given) | · | · | 15% | · | · | ·
Cc1cc(C(=O)N2[C@H]3CC[C@@H]2c2cnc(-c4ccc(F)cc4)nc2C3)n[nH]1 | · | · | 33% | · | · | ·
COCc1cn(C[C@H]2CC3CCN2C[C@@H]3C(=O)Nc2ccccc2)nn1 (stereo not given in full) | · | · | 23%[176 µM] | · | · | ·
Nc1ncnc2c1ncn2[C@@H]1O[C@@H]2CO[P@](=O)(S)O[C@H]2[C@H]1O | · | · | · | 9%[59 µM] | -4% | ·
CCOC(=O)c1c(NC(NC(=O)CF)C(Cl)(Cl)Cl)sc2c1CCCC2 (stereo not given) | -36% | -6% | ? | 45µM* | -23% | 40µM*
CCCn1c(C)c(C(=O)NC2CCCCC2)c2cc(OC)ccc21 | · | · | -12% | · | · | ·
O=C(Cc1cccc(C(F)(F)F)c1)N1CCN(CC(=O)N2CCCC2)CC1 | 3% | 31% | 337% | -2%[12.7 µM] | · | -6%
Cc1ccc(Cn2nc(C)c(C(=O)NCc3cc(Cl)c4c(c3)OCCCO4)c2C)cc1 | · | · | 2% | · | · | ·
CCOP(=O)(Cc1cc(C(=O)CC)c(C)o1)OCC | -5% | 55% | ? | 8.9µM* | ? | 9%
Cc1cc(C)cc(N2C(=O)/C(=C\c3ccc(N4CCN(C)CC4)o3)C(=O)NC2=S)c1 | 35µM* | ? | ? | ? | -1% | -32%
N[C@@H](CCP(=O)(O)O)C(=O)O | · | · | ? | · | -16% | ·
Nc1cc(Cl)c2nonc2c1[N+](=O)[O-] | 13% | 42% | ? | 32µM* | -17% | -13%
Cn1c(SCC(=O)N2CCOCC2)nnc1-c1cccc(NC(=O)c2ccccc2)c1 | · | 14% | 8% | 10µM* | -18% | 89µM*
O=C1OC(c2ccc(Br)cc2)=N/C1=C\N1CC2CC(C1)c1cccc(=O)n1C2 (stereo not given) | ? | 1% | -6% | -20% | -2% | ?
CC1CCN(C[C@H]2CN3CC[C@H]2C[C@@H]3CNC(=O)c2ccc3c(c2)OCO3)CC1 | · | · | 75%[176 µM] | · | · | ·
CN1C(=O)C(=Cc2ccc(N3CCOCC3)c([N+](=O)[O-])c2)C(=O)N(C)C1=O | -35% | · | · | 35µM* | 22µM* | ·
O=C(CN1CCCCC1)c1ccc(-c2ccccc2)cc1 | · | · | -25% | · | · | ·
O=C1NC(=O)C(=Cc2ccc(N3CCN(C(=O)c4ccccc4)CC3)c([N+](=O)[O-])c2)C(=O)N1 | ? | ? | ? | 11µM* | 28µM* | 40µM*
C[N+](C)(C)CCOC(=O)C(O)(c1ccccc1)c1ccccc1 | · | · | · | ? | 7% | ·
CN1CCc2nc(SCc3ccccc3Br)c(C#N)cc2C1 | -33% | 40% | 3% | 18µM* | -23% | ?
CCOC(=O)c1cc2c(cn1)[C@@H](CCO)NC2 | · | 13% | -12% | · | · | 45µM*
CCCOC(=O)c1cc2c(cn1)[nH]c1ccccc12 | · | · | 4% | 14%[59 µM] | ? | ·
CN1C(=O)C(=Cc2cccnc2)C(=O)N(C)C1=O | -5% | 13% | ? | · | 40µM* | -8%
S=c1[nH]nc(-c2ccco2)n1/N=C/c1cccs1 | -33% | -9% | ? | 1.3µM* | -25% | 40µM*
O=C1NC(=O)C(=Cc2ccc(Cl)cc2)C(=O)N1 | · | · | 40µM* | · | · | ·
SMILES | BAZ2B block | HP1b binding inh | ALOX12 inh | G9a inh | Sfp PPTase inh | JMJD2A Tudor
CN(C)C1C(=O)C(C(N)=O)=C(O)[C@@]2(O)C(=O)C3=C(O)c4c(O)cccc4[C@](C)(O)C3C(O)C12 (stereo not given in full) | · | · | · | ? | -64% | ·
CN(C)[C@@H]1C(=O)C(C(N)=O)=C(O)[C@@]2(O)C(=O)C3=C(O)c4c(O)ccc(Cl)c4[C@@](C)(O)[C@H]3C[C@@H]12 | 18µM* | 18% | ? | ? | -22% | 56µM*
CN1CCN(Cc2ccc(N)cc2)CC1 | -2% | 37% | 20% | 24%[0.501 µM] | -1% | 6%
COc1ccc(OC)c(S(=O)(=O)NC[C@H]2C[C@@H]3CCN2C[C@@H]3c2cc(-c3ccc(F)cc3)nn2C)c1 | · | · | 50% | · | · | ·
O=C(c1ccccc1)N1C[C@@H]2C[C@H](C1)c1ccc(-c3cncnc3)c(=O)n1C2 | · | · | 49%[176 µM] | · | · | ·
Oc1cc2c(cc1O)[C@H]1c3ccccc3CN[C@@H]1CC2 | ? | · | · | 2.5µM* | 32µM* | ·
Cc1nn(Cc2ccccc2)c(C)c1C=C1C(=O)NC(=O)NC1=O | 3% | 25% | -17% | -6%[59 µM] | -28% | -8%
COc1ccc(OCC#CCN2CCNCC2)cc1 | 32µM* | ? | ? | 8.9µM* | ? | 6.3µM*
O=C(c1ccoc1)N1CCC2(CC1)NCc1ccccc1-n1ccnc12 | · | · | 49% | · | · | ·
NC(=O)c1ccc(OCCC(O)N2CC=C(c3ccc(F)cc3)CC2)cc1 (stereo not given) | 9% | 30% | 0% | 2%[59 µM] | · | -20%
CCS(=O)(=O)N1CC(COC)C2(CCNCC2)C1 (stereo not given) | · | · | 46% | · | · | ·
Cc1ccccc1N1C(=O)NC(=O)/C(=C\c2ccc3c(c2)CCCN3Cc2ccccc2)C1=O | 35µM* | ? | ? | 10µM* | 79µM* | 50µM*
CC(C)CC1C(C#N)=C(N)Oc2c1c(=O)oc1ccccc21 (stereo not given) | -1% | 3% | 15%[57.4 µM] | -70% | 15% | 45µM*
COc1ccc2c(c1)CC[C@@H]1[C@@H]2CC[C@]2(C)[C@@H](NCCCCCCN3C(=O)C=CC3=O)CC[C@@H]12 | · | · | 8% | 10%[59 µM] | 16% | ·
Cc1ccc(C(=O)N2CCC3(CC2)c2nccn2-c2ccccc2CN3C)c(C)c1 | · | · | 6% | · | · | ·
CC[C@H]1CC2CN3CCc4c([nH]c5cc(OC)ccc45)[C@](C(=O)OC)(C2)[C@H]13 | · | -27% | · | · | · | 40µM*
O=C1NC(=O)N(c2ccc3c(c2)OCO3)C(=O)/C1=C/c1ccc(N2CCCCC2)o1 | -36% | 25% | 0% | 50µM* | -9% | -3%
CC(=O)O[C@H](CC(=O)O)C[N+](C)(C)C | 10% | 29% | 35µM*! | 7%[59 µM] | -15% | -15%
CC(C)S(=O)(=O)N1CC[C@@H]2COCCN(C)[C@@H]2C1 | · | · | 57% | · | · | ·
CC(OC(=O)c1cn(C)c2ccccc12)C(=O)NC(N)=O (stereo not given) | · | · | 25% | · | · | ·
COCCNC(=O)Cn1cc(/C=C2\C(=O)NC(=O)N(c3ccccc3F)C2=O)c2ccccc21 | 2% | 49% | 0% | 6% | 0% | -6%
